High-throughput results: PubChem BioAssay, several laboratories
In the library only some 3.1% were active in any assay of this set; here they are far more common.
CF NFkB block = inhibitors of cystic fibrosis induced NF-kB. inhibition, % at 5 µM. 0.86% of 360,000 active. KKLEB NF-kB-GFP reporter, PAF-induced, GFP fluorescence overnight;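 active = at least 50% inhibition at 5 µM, scaled per plate between neutral and stimulator controls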;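 also: PAF is a Pseudomonas aeruginosa culture filtrate used as stimulus; plate controls were PAF-stimulated DMSO wells for no effect and unstimulated DMSO wells for full effect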
Peg3 prom inh-1 = inhibitors of Peg3 promoter; 1.7% of 360,000 active; HeLa PEG-Prom luciferase reporter, luminescence, overnight; inhibition, % at 20 µM;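 active = inhibition of at least 50% at 20 µM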
ABHD5 PLIN5 PPI = blocks binding of human ABHD5 to perilipin-5. Q00G26+Q8WTS1. inhibition, % at 4 µM. Split G. princeps luciferase complementation, luminescence, 4 h. AID 602281. 0.78% of 360,000 active;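 active = inhibition above the mean inhibition across every tested compound plus 3 SD, cut at about 22% in these data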;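 also: 0% = DMSO only wells and the 100% control is not disclosed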
Target sequence (Q00G26 whole entry, looked up): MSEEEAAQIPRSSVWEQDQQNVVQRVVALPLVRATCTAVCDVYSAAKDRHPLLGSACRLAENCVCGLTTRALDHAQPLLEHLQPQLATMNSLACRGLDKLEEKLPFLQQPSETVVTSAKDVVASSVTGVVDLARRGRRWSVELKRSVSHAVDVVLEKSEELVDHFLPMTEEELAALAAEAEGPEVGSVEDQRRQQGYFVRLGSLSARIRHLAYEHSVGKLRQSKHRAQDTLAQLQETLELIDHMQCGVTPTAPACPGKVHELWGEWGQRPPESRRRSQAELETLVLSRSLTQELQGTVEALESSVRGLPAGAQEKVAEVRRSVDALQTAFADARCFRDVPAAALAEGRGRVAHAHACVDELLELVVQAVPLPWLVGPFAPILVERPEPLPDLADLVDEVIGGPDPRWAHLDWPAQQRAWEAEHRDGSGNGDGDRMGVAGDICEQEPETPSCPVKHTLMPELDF
Target sequence (Q8WTS1 whole entry, looked up): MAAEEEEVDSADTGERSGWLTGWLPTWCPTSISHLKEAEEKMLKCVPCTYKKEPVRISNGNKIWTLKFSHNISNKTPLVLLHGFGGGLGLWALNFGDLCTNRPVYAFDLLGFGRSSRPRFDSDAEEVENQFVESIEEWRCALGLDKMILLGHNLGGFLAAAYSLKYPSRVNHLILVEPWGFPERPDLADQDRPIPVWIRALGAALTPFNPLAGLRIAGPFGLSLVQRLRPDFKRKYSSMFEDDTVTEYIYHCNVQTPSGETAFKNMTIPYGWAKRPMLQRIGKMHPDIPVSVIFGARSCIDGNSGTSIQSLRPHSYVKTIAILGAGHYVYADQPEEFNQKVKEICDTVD
HIF-2a block = inhibitors of HIF-2a; 786-0 RCC cells HIF-2a reporter, luciferase luminescence, overnight; inhibition, % at 18.8 µM; 0.72% of 360,000 active; AID 624352;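 active = inhibition of the luminescence signal of 40% or more relative to plate controls, in a single-dose primary screen at 18.75 µM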
KKLEB cytotox = CF airway cell cytotoxicity counter-screen; activity change (cytotoxicity), % at 5 µM; 0.36% of 360,000 active; AID 602141; KKLEB CF airway cells viability, ATPlite luminescence, overnight; hits give low values; cells stimulated with P. aeruginosa culture filtrate;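 active = corrected activity change at or below -50% at 5 µM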
TRPM1 prom inh = reduces MITF-dependent TRPM1 promoter luciferase signal | SK-MEL-5 TRPM1 promoter luciferase, 24 h | 0.83% of 330,000 active | AID 488899 | inhibition, % at 12.5 µM;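 active = mean inhibition across replicates of 60% or more, whatever share of single replicates reaches that level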
Peg3 prom inh-2 = confirmation of Peg3 promoter inhibitors; AID 602417; shares compounds with Peg3 prom inh-1; HeLa PEG-Prom luciferase reporter, luminescence, overnight; inhibition, % at 20 µM; 84% of 1,300 active;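 active = at 20 µM dose, 40% or more inhibition averaged across four replicates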
Active calls of the source: *.

For COc1ccc2[nH]c3c(c2c1)CCN1C(=O)C(CC(=O)NCCN2CCOCC2)C[C@H](C(=O)N2CCCCC2)[C@@]31CCc1ccccc1 (stereo not given in full) the results were CF NFkB block -18, Peg3 prom inh-1 -13, ABHD5 PLIN5 PPI 13, HIF-2a block 6, KKLEB cytotox 4 and TRPM1 prom inh -1.
COc1ccc(CC(=O)Nc2ccc(S(=O)(=O)N(C)C3CCN(C)CC3)cc2)cc1 was read as CF NFkB block 7, Peg3 prom inh-1 -16, ABHD5 PLIN5 PPI -7, HIF-2a block 6, KKLEB cytotox 6 and TRPM1 prom inh 2.
Screening O=C1OCCC1Sc1nnc(-c2ccc(Cl)cc2Cl)o1 (stereo not given) returned CF NFkB block 9, Peg3 prom inh-1 71*, ABHD5 PLIN5 PPI 5, HIF-2a block 76*, KKLEB cytotox -14, TRPM1 prom inh 40 and Peg3 prom inh-2 63*.
`OCC[C@@H]1C[C@H](O)[C@@H](O)[C@]2(OCc3cc(C(F)(F)F)ccc32)O1` gave CF NFkB block 22, Peg3 prom inh-1 3, ABHD5 PLIN5 PPI -3, HIF-2a block 16 and KKLEB cytotox -21.
`COc1cccc(C(=O)Nc2cc(C)on2)c1` gave CF NFkB block -27, Peg3 prom inh-1 -151, ABHD5 PLIN5 PPI -5, HIF-2a block -169 and KKLEB cytotox 1.
For COc1cc(N=Nc2c(O)c3ccccc3[nH]c2=O)c(OC)cc1N=Nc1ccccc1 the results were CF NFkB block 47, Peg3 prom inh-1 59*, ABHD5 PLIN5 PPI 4, HIF-2a block 7, KKLEB cytotox 11, TRPM1 prom inh 26 and Peg3 prom inh-2 83*.
`O=C(Nc1nc2ccccc2[nH]1)c1ccccc1F` gave CF NFkB block 8, Peg3 prom inh-1 93*, ABHD5 PLIN5 PPI -3, HIF-2a block 75*, KKLEB cytotox -30, TRPM1 prom inh 87* and Peg3 prom inh-2 81*.
For Cc1cccc(C(=O)NCCN2CCN(c3ccccc3)CC2)c1 the results were CF NFkB block -12, Peg3 prom inh-1 19, ABHD5 PLIN5 PPI 2, HIF-2a block 13, KKLEB cytotox 4 and TRPM1 prom inh -1.
c1ccc(CNc2nc(-c3cccnc3)nc3ccccc23)cc1 was read as CF NFkB block -19, Peg3 prom inh-1 19, ABHD5 PLIN5 PPI 6, HIF-2a block 1, KKLEB cytotox -2 and TRPM1 prom inh -11.
For Cc1ccccc1-c1nc(CN2CCC(C(=O)NC3CCN(Cc4ccccc4)CC3)CC2)c(C)o1 the results were CF NFkB block 20, Peg3 prom inh-1 56*, ABHD5 PLIN5 PPI -1, HIF-2a block 2, KKLEB cytotox -8, TRPM1 prom inh 30 and Peg3 prom inh-2 -7.
CC(=O)N1CCN(c2ccc(NC(=O)c3ccc4c(c3)OCO4)cc2)CC1 was read as CF NFkB block -1, Peg3 prom inh-1 -53, ABHD5 PLIN5 PPI 1, HIF-2a block 19, KKLEB cytotox -23 and TRPM1 prom inh 7.
Screening CC(C)c1nnc(NC(=O)CC(=O)Nc2ccccc2C(=O)O)s1 returned CF NFkB block 1, Peg3 prom inh-1 57*, ABHD5 PLIN5 PPI -3, HIF-2a block 28, KKLEB cytotox 9, TRPM1 prom inh 32 and Peg3 prom inh-2 34.
For CC(C)CC(=O)NNC(=O)C(C)C the results were CF NFkB block 4, Peg3 prom inh-1 -1, ABHD5 PLIN5 PPI -2, HIF-2a block 11, KKLEB cytotox 4 and TRPM1 prom inh 5.
For Cc1cc(C)c2nc(C)cc(Nc3ccc(C(=O)NCCO)cc3)c2c1 the results were CF NFkB block -21, Peg3 prom inh-1 -4, ABHD5 PLIN5 PPI -2, HIF-2a block 15, KKLEB cytotox -2 and TRPM1 prom inh 0.
`CCOC(=O)N1CCN(C(=O)c2oc3ccc(S(=O)(=O)N(CC)CC)cc3c2C)CC1` gave CF NFkB block -5, Peg3 prom inh-1 22, ABHD5 PLIN5 PPI 0, HIF-2a block 19, KKLEB cytotox 10 and TRPM1 prom inh -6.
Screening CC(C)CC(N)c1csc(NC(=O)Nc2ccccc2C(C)(C)C)n1 (stereo not given) returned CF NFkB block -12, Peg3 prom inh-1 67*, ABHD5 PLIN5 PPI 5, HIF-2a block -5, KKLEB cytotox -12 and Peg3 prom inh-2 91*.
Oc1ccc(C[C@H]2CNCCN2CCc2cc(C(F)(F)F)cc(C(F)(F)F)c2)cc1 was read as CF NFkB block 1, Peg3 prom inh-1 58*, ABHD5 PLIN5 PPI 7, HIF-2a block -90, KKLEB cytotox -8, TRPM1 prom inh 0 and Peg3 prom inh-2 82*.
`CCN1C/C(=C/c2ccc(N3CCOCC3)cc2)C(=O)/C(=C/c2ccc(N3CCOCC3)cc2)C1` gave CF NFkB block -17, Peg3 prom inh-1 101*, ABHD5 PLIN5 PPI 58*, HIF-2a block 93*, KKLEB cytotox 3, TRPM1 prom inh 93* and Peg3 prom inh-2 97*.
`Oc1cccc(C(Nc2nccs2)c2ccc3cccnc3c2O)c1` (stereo not given) gave CF NFkB block -4, Peg3 prom inh-1 56*, ABHD5 PLIN5 PPI 4, HIF-2a block 16, KKLEB cytotox -5, TRPM1 prom inh 48 and Peg3 prom inh-2 85*.
COc1cc(C(=O)NCCc2c[nH]c3ccccc23)ccc1OCc1c(C)noc1C was read as CF NFkB block -6, Peg3 prom inh-1 63*, ABHD5 PLIN5 PPI -4, HIF-2a block 13, KKLEB cytotox 5, TRPM1 prom inh -1 and Peg3 prom inh-2 18.
CC(=O)c1ccccc1OC(=O)COc1ccc(Cl)cc1C was read as TRPM1 prom inh 2.
`CC(C)(c1ccccc1)c1ccc(OCC(O)CNC2CCN(Cc3ccccc3)CC2)cc1` (stereo not given) gave CF NFkB block 12, Peg3 prom inh-1 107*, ABHD5 PLIN5 PPI 4, HIF-2a block 6, KKLEB cytotox -22, TRPM1 prom inh 79* and Peg3 prom inh-2 99*.
Screening Cc1c(NC(=O)COC(=O)c2ccc(F)c(S(=O)(=O)N3CCOCC3)c2)c(=O)n(-c2ccccc2)n1C returned CF NFkB block -5, Peg3 prom inh-1 6, ABHD5 PLIN5 PPI -3, HIF-2a block 16, KKLEB cytotox 15 and TRPM1 prom inh 10.
For CN(C(=O)COC(=O)c1cc([N+](=O)[O-])ccc1Cl)c1ccccc1 the results were CF NFkB block -7, Peg3 prom inh-1 -8, ABHD5 PLIN5 PPI -2, HIF-2a block 3, KKLEB cytotox 11 and TRPM1 prom inh -4.
Cc1ccc(-n2cc(CNCCCn3ccnc3C)c(-c3ccc(F)cc3)n2)cc1 was read as CF NFkB block 24, Peg3 prom inh-1 112*, ABHD5 PLIN5 PPI 18, HIF-2a block -5, KKLEB cytotox -19, TRPM1 prom inh 72* and Peg3 prom inh-2 98*.
